Results: PubChem BioAssay AID588351 (The Scripps Research Institute Molecular Screening Center, 2011)
About 1,600 (84%) of roughly 1,900 compounds were called active. So high a share suggests a set chosen from earlier hits. A selection follows. A number with no mark means an inactive call.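 How the source made its calls: active means mean activation above a set limit taken from the primary screen (cut at about 8% in these data); inactive means the rest.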

test: frataxin promoter-driven luciferase activation – cell-based, luminescence, HEK293 lucGAA850, triplicate, confirmation (AID 588351); conditions: HEK293 lucGAA850 FXN promoter luciferase reporter, 24 h; at 6 µM; active compounds read high; 100% = activation by SAHA;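 further: 0% = DMSO wells and 100% = 10 µM SAHA wells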

Compound	activation
COc1ccc(N(CCC#N)S(=O)(=O)c2ccc(Cl)cc2)cc1	3.78%
COc1cccc(Nc2nc(N)c([N+](=O)[O-])c(NCc3ccco3)n2)c1	22.8% (active)
O=C(N/N=C/C=C/c1ccco1)c1cccs1	31.4% (active)
CC(C)c1ccc(NS(=O)(=O)c2cn(C)c(=O)n(C)c2=O)cc1	5.44%
COc1ccc(Cl)cc1NC(=O)CN(C)C(=O)CCCc1c[nH]c2ccccc12	9.95% (active)
Nc1ccc(C(=O)Nc2ccccc2N)cc1	55.7% (active)
COc1ccc(/C=C/C(=O)Nc2ccc(C34CC5CC(CC(O)(C5)C3)C4)cc2)cc1OC	44.5% (active)
N#Cc1c(N)nc2c3c(sc(=N)c2c1N)NC(=O)CC3c1ccccc1Cl (centres undefined)	24.2% (active)
CC(C)c1cc(C(=O)N/N=C/C(Br)=C/c2ccccc2)n[nH]1	15.8% (active)
COc1ccccc1N1CCN(C(=O)c2cc(-c3ccc(Br)cc3)on2)CC1	2.35%
Cc1cc(=O)oc(C)c1C(=O)NCc1ccc(F)cc1	4.06%
C=C1c2c(Cl)ccc(O)c2C(O)=C2C(=O)[C@]3(O)C(O)=C(C(N)=O)C(=O)[C@@H](N(C)C)[C@@H]3[C@@H](O)C12 (some centres undefined)	15.5% (active)
O=C(Nc1ccc2c(c1)OCCO2)c1cnccn1	25.8% (active)
CCOC(=O)c1cc2cc(C)ccc2[nH]1	29.5% (active)
N#CC1=C(SCc2ccc(C#N)cc2)N=C(N)C(c2nc(-c3ccccc3)cs2)C12CCCCC2 (centres undefined)	17.6% (active)
CCCCc1ccc(NC(=S)N2CCCC(CO)C2)cc1 (centres undefined)	33.8% (active)
CC1(C(=O)NCc2cccc3ccccc23)CCN1Cc1ccc(-c2ccccc2)o1 (centres undefined)	11.9% (active)
c1ccc(-c2cc(-c3ccccc3)[nH]n2)cc1	43% (active)
O=c1[nH]cnc2c1c(-c1ccccc1)cn2-c1ccc(F)cc1	9.89% (active)
COc1cc(/C=N/Nc2nc3ccccc3s2)ccc1O	34.8% (active)

Compound	activation
CCC(=O)NC(=Nc1nc2ccccc2s1)NC(=O)CC	38.4% (active)
CCOc1ccc(Nc2oc(Cc3ccccc3)nc2C#N)cc1	32.1% (active)
Cc1ccc(-c2c3c(=O)n(C)c(=O)n(C)c3cn2-n2cnnc2)cc1	19% (active)
COc1ccc(-c2csc(Nc3ccc(O)cc3)n2)cc1	40.1% (active)
Fc1ccccc1/C=N/Nc1cc(N2CCCCC2)ncn1	43.1% (active)
CCc1ccc(N(C(=O)c2csnn2)C(C(=O)NC2CCCCC2)c2ccncc2)cc1 (centres undefined)	12.1% (active)
Cn1c(=O)n(C)c2cc(S(=O)(=O)N3CCCc4ccccc43)ccc21	11.8% (active)
CCOC(=O)c1cc2c(=O)n3ccccc3nc2n(CC(C)C)c1=NC(=O)c1c(-c2c(F)cccc2Cl)noc1C	3.22%
CN(C)CCNC(=O)c1ccc(Cl)c2cc3ccccc3nc12	130% (active)
Cc1c(-c2ccccc2)nc(N)c(C#N)c1-c1cccs1	14.5% (active)
Cn1c(CCN2CCCCCC2)nc2cc(NC(=O)Nc3ccccc3)ccc21	32.6% (active)
O=C(NCc1ccco1)c1ccc(Cn2c(=O)c3sccc3n(Cc3ccc(F)cc3)c2=O)cc1	6.19%
Cc1ccc(NC(=O)c2sc3nc(N)c(C#N)cc3c2N)cc1	27.4% (active)
CC(C)(C)C(=O)c1cnc(Nc2ccccc2)s1	49.2% (active)
CCOc1ccc(N2C(=O)CC(N(CCc3ccc(OC)c(OC)c3)C(=S)Nc3ccccc3)C2=O)cc1 (centres undefined)	9.64% (active)
CCC1(CC)Cc2ccccc2-c2nc(CCl)[nH]c(=O)c21	1.84%
COC(=O)c1ccc(CSc2nc3ccccc3c(=O)n2-c2cccc(OC)c2)o1	16.6% (active)
O=C(NC1CCCC1)c1cc(-c2ccccc2)on1	67.8% (active)
Cc1ccc(C(=O)NNc2ncnc3ccccc23)cc1	25.9% (active)
